40 molecules from PubChem BioAssay (NCI) can be followed below.

About 83,000 compounds went through this panel and 20% of them were active in at least one assay; those are over-represented in the sample as a whole.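 Results are percent growth after 48 hours of single-concentration exposure. 100 means growth as in untreated cells, lower positive values show inhibition; negative values down to -100 show cell death.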 Unmarked numbers belong to inactive results. Active and inactive are the calls of the source.

The experiment has as its system A498 renal. Put plainly: NCI-60 one-dose screen, 48 h (100 = growth as untreated, 0 = no growth, -100 = all killed). The following applies: 10 µM unless noted. On the procedure: Growth inhibition of the A498 human tumor cell line is measured as a screen for anti-cancer activity. Cells are grown in 96 well plates and exposed to the test compound for 48 hours. Compounds are tested at a single concentration, which is 10^-5 M for most compounds. The reported endpoint is percent growth (GI% or GIPRCNT), where numbers from 0 - 100% represent growth inhibition, and numbers from -100% - 0 represent cell death. For example, a value of 40 represents 60% growth inhibition. A value of 0 means no net growth occurred over the course of the experiment. A value of -40 indicates 40% of cells at the beginning of the experiment died by the end of the experiment. A value of -100 means all cells are dead at the end of the experiment.
NCI-60 Human Tumor Cell Lines Screen was performed using the standard one-dose NCI protocol, which is described in more detail at https://dtp.cancer.gov/discovery_development/nci-60/default.htm.
Compounds with GIPRCNT values below 10 were considered active. Activity score was based on GIPRCNT using the following formula: […]
Score is 0 for GIPRCNT values of 100 or above, 50 for GIPRCNT values of 0, and 100 for GIPRCNT values of -100.
Regarding `CC(C)Cn1cnc2c3ccccc3nc(NCn3nc(-c4cc(Cl)cc(Cl)c4Cl)oc3=S)c21`, the growth is 89.5%.

With `O=C(C[n+]1ccccc1Cl)c1ccc2c(c1)CCCC2`, the growth is 91.3%.

Turning to `CC(=O)N1N=C(CCC(=O)c2nc3ccc([N+](=O)[O-])cc3[nH]2)OC1c1ccc(O)cc1` (stereo not given), the growth is 104%.

For `CO[C@H]1/C=C/C=C/C=C/C[C@H](OC(=O)[C@@H](C)NC(=O)C2CCCCC2)[C@H](C)[C@@H](O)/C(C)=C\CCC2=CC(=O)C=C(NC(=O)C1)C2=O`, the growth is -2.6% (active).

For `O=C1C(Cl)=C(Nc2cccc3cc4ccccc4nc23)C(=O)c2ccccc21`, the growth is 46.5%.

For the molecule `CC1=C2C(=C[C@@](C)(CO)[C@@H]2OC(=O)N(C)CCN(C)C(=O)OC(C)(C)C)C(=O)[C@](C)(O)C12CC2`, the growth is 97%.

Consider `COC(=O)CCCNS(=O)(=O)c1cc(C(=O)Nc2ccc(NC(=O)c3cc(S(=O)(=O)NCCCC(=O)OC)c(O)c(O)c3O)cc2)c(O)c(O)c1O`, for which the growth is 104%.

Consider `O=C(O)c1cn(C2CC2)c2cc(N3CCN(C(=O)CSc4nc(NS(=O)(=O)c5ccccc5)cc(=O)[nH]4)CC3)c(F)cc2c1=O`, for which the growth is 113%.

For the molecule `CC(CCC(=O)O)[C@H]1CCC2C3C(=O)C[C@@H]4CC(=O)CC[C@]4(C)C3CC(=O)[C@@]21C` (stereo not given in full), the growth is 88%.

For `Cc1cn(C2CC(F)C(CO)O2)c(=O)[nH]c1=O` (stereo not given), the growth is 112%.

As to `COc1ccccc1S(=O)(=O)Nc1ccc2c3c(cc(-c4ccoc4)nc13)C(=O)N2C`, the growth is 71.7%.

In the case of `COc1ccc(C2CC(c3cc(Cl)c(C)cc3OC)=NN2c2ccc(S(N)(=O)=O)cc2)cc1OC` (stereo not given), the growth is 112%.

As for `CC/C(=C(\CC)c1ccc(OCCN(CC)CC)cc1)c1ccc(OCCN(CC)CC)cc1`, the growth is 43.4%.

Regarding `COc1ccc(-c2nn(-c3ccc(NC(=O)Nc4ccc(Cl)c(C(F)(F)F)c4)cc3)cc2-c2ccncc2)cc1Cl`, the growth was -5.72% (active).

With `COc1cc(C(=O)NNC(=O)c2ccccc2C(=O)O)cc(OC)c1OC`, the growth was 78.7%.

For the molecule `CN1C(=O)C2(SCC(C(=O)NCC(=O)OC(C)(C)C)N2C(=O)C2CCCCC2)c2ccccc21` (stereo not given), the growth was 83.5%.

For `COc1cc(Cn2cc3c(c2)-c2onc(CO)c2CC3)cc(OC)c1OC`, the growth was 97.5%.

For `NC(N)=N/N=C/c1ccc([N+](=O)[O-])cc1`, the growth was 79.7%.

Regarding `FC(F)(F)c1cccc([Si](F)(c2cccc(C(F)(F)F)c2)c2cccc(C(F)(F)F)c2)c1`, the growth is 90.4%.

As for `CCN(CC)CCNC(=O)c1c(C)[nH]c(/C=C2\C(=O)Nc3cc(NC(=O)NC(=O)c4ccc(OC)cc4F)ccc32)c1C`, the growth is 77.6%.

In the case of `CC(C)NCC(O)COc1ccc(CC(N)=O)cc1` (stereo not given), the growth is 92.9%.

Regarding `Clc1ccc2c(c1)nnn1c3ncccc3c(Br)c21`, the growth is 70.5%.

With `COc1cc2ncnc(Oc3ccc(NC(=O)Nc4ccc(C5(C#N)CCCC5)cc4)c4ccccc34)c2cc1OC`, the growth is 82.4%.

For `O=C(Nc1ccc(Cl)c(Cl)c1)Nc1ccc(Cl)c([N+](=O)[O-])c1`, the growth is -25.9% (active).

As for `C=C1C(=O)O[C@H]2[C@H]1CC/C(COC(=O)c1cccc3ccccc13)=C\CC[C@@]1(C)O[C@@H]21`, the growth was 82.2%.

Regarding `Cc1cc[n+](CCCC[n+]2ccc(C)cc2)cc1`, the growth was 121%.

`O=C(Nc1ccccc1Cl)c1c[nH]c(=O)c(-c2ccc(N3CCCOC4(CC4)C3)cc2)c1`: the growth was 47.9%.

For `NC(=NCCCOc1ccc(F)cc1)Nc1ccc(Cl)c(Cl)c1`, the growth was 60.9%.

Consider `COc1cc2nc(C(=O)N3CCCCC3)cc(Nc3ccccc3)c2cc1OC`, for which the growth was 91%.

On to `Cc1cc(O[C@@H]2O[C@@H](C)[C@H](O)[C@@H](O)[C@H]2O)c2c3c(c(O[C@@H]4O[C@@H](C)[C@H](O)[C@@H](O)[C@H]4O)cc2c1)C(=O)c1c(O)cccc1C3=O`, for which the growth was -53% (active).

In the case of `O=C1COc2ccccc2C(=O)N1CCCCNc1ccccc1`, the growth was 97.8%.

Turning to `COC(OC)C1(c2ccccc2)NC(=O)NC1=O` (stereo not given), the growth was 108%.

As for `Nc1nccc2c1ccn2-c1ccc(NC(=O)Nc2cccc(C(F)(F)F)c2)cc1`, the growth was 88.4%.

`COc1ccc(/C(=C/c2cc(OC)c(OC)c(OC)c2)[N+](=O)[O-])cc1`: the growth was 87.4%.

Take `COc1cc(NS(C)(=O)=O)ccc1Cc1c2ccccc2nc2ccccc12`: the growth was -8.76% (active).

Turning to `C#CCn1c(-c2cc(OC)c(OC)cc2Br)nc(-c2ccccc2)c1-c1ccccc1`, the growth was 37.7%.

As for `COc1ccc(/C=C/C(=O)c2ccc(Oc3ncnc4ccccc34)cc2)cc1OC`, the growth is 98.9%.

Consider `COc1cc(NC(C)CCCN2C(=O)c3ccccc3C2=O)c2ncccc2c1OC` (stereo not given), for which the growth is 104%.

Take `COc1cc2c(cc1OCCCCC(=O)Nc1ccc(-c3nc4ccccc4s3)cc1)N=C[C@@H]1CCCN1C2=O`: the growth was -79.3% (active).

On to `Cc1ccc2c(C3C(C#N)=C(N)Oc4cc5ccccc5cc43)cc(=O)oc2c1` (stereo not given), for which the growth was 30.8%.
